Measurements from PubChem BioAssay (Tox21).
Several values for one entry are separate records, joined by “and”; a condition that tells them apart may be missing. Identical values can stand only once. The source holds several records for some structures; these can differ, active in one and inactive in another. Activity calls are given as the source filed them. Entries that show only a call come without a potency. Unless noted, calls come from the whole dose curve; as a rule, active = well fitted curve in the direction sought with a large enough effect in the repeat runs; inconclusive = weak or mixed curves; inactive = no such curve, though single readings can be large; an effect the other way counts as inactive or inconclusive. Residues, ends and D or L forms follow the SMILES beside them.

Assays:
[1] = qHTS assay to identify small molecule antagonists of the thyroid receptor (TR) signaling pathway - cell viability counter screen (AID 743064); note: nearly all actives have a fitted effect of over 50% in size; note: potency is the fitted concentration of half-maximal effect
In short: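 Viability of T3-stimulated (1 nM final) GH3.TRE-Luc cells is measured by CellTiter-Fluor fluorescence after 23.5 h compound exposure at 37 °C plus 30 min reagent incubation.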

[2] = qHTS assay to identify small molecule antagonists of the thyroid receptor (TR) signaling pathway (AID 743065); note: nearly all actives have a fitted effect of over 55% in size; note: potency is the fitted concentration of half-maximal effect
In short: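 GH3.TRE-Luc rat pituitary cells (two TREs driving luciferase) were dosed with compound, then stimulated with 1 nM T3 (final) for 23.5 h at 37 C. ONE-Glo luminescence was the read-out, with CellTiter-Fluor fluorescence as the cytotoxicity counter-screen.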

[3] = tested on: thyroid hormone receptor (rat, GH3 cells); assay: qHTS assay to identify small molecule agonists of the thyroid receptor (TR) signaling pathway (AID 743066; calls by dose curve; note: potency is the fitted concentration of half-maximal effect)
[4] = molecular target: Estrogen receptor (Homo sapiens) (UniProt P03372); assay: qHTS assay to identify small molecule antagonists of the estrogen receptor alpha (ER-alpha) signaling pathway (AID 743069; active = well fitted curve in the direction sought with a large enough effect in the signal ratio in the repeat runs, not every such curve was filed as active; inconclusive = weak or mixed curves, or effect the other way; inactive = no such curve, though single readings can be large or run the other way; the % refers to the signal ratio; note: potency is the fitted concentration of half-maximal effect)
Estrogen receptor (Homo sapiens), sequence (P03372 whole entry, looked up): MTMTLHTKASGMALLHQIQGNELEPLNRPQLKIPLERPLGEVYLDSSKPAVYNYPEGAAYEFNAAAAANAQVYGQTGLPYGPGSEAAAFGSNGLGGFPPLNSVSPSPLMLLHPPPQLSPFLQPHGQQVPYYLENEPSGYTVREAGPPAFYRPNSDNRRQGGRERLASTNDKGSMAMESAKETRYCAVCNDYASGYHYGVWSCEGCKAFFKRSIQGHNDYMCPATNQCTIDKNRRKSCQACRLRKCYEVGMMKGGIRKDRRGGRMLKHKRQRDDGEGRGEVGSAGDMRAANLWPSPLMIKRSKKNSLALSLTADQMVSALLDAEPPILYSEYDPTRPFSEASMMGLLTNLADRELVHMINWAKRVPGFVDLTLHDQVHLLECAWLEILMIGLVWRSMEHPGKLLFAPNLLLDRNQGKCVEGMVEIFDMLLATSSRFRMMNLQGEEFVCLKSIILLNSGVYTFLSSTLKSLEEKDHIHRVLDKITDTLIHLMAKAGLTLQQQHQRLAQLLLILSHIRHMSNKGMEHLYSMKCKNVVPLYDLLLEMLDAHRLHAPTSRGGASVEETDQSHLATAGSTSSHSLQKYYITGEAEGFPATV
In short: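 In this cell-based reporter format, GripTite HEK293 cells harbouring ER-alpha-UAS-bla were grown overnight with 2% charcoal-stripped FBS, dosed with DMSO-dissolved compounds, then challenged with 17beta-estradiol. After 18 hr at 37C, beta-lactamase activity was detected by FRET fluorescence.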

[5] = qHTS assay to identify small molecule antagonists of the estrogen receptor alpha (ER-alpha) signaling pathway - cell viability counter screen (AID 743074; calls by dose curve; note: nearly all actives have a fitted effect of over 45% in size)
[6] = molecular target: Estrogen receptor (Homo sapiens) (UniProt P03372); assay: qHTS assay to identify small molecule agonists of the estrogen receptor alpha (ER-alpha) signaling pathway (AID 743075; calls by dose curve)
[7] = molecular target: Estrogen receptor (Homo sapiens) (UniProt P03372); assay: qHTS assay to identify small molecule agonists of the estrogen receptor alpha (ER-alpha) signaling pathway using the BG1 cell line (AID 743079); note: nearly all actives have a fitted effect of over 20% in size; note: potency is the fitted concentration of half-maximal effect
[8] = qHTS assay to identify small molecule antagonists of the estrogen receptor alpha (ER-alpha) signaling pathway using the BG1 cell line (AID 743080; calls by dose curve;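 note: BG1 cells stimulated with 17beta-estradiol alongside compound; nearly all actives have a fitted effect of over 25% in size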; note: potency is the fitted concentration of half-maximal effect)
In short: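 Endogenous full-length ER-alpha in BG1-Luc-4E2 cells drives a stably integrated 4×ERE luciferase gene; compounds were tested against 17beta-estradiol over 21.5 h, with luminescence and multiplexed viability fluorescence recorded.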

[9] = qHTS assay to identify small molecule antagonists of the estrogen receptor alpha (ER-alpha) signaling pathway using the BG1 cell line - cell viability counter screen (AID 743081);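 note: compound given together with 17beta-estradiol as the ER stimulus; nearly all actives have a fitted effect of over 45% in size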; note: potency is the fitted concentration of half-maximal effect
Aromatase (Homo sapiens) = Aromatase (Homo sapiens) (UniProt P11511); assay: qHTS assay to identify aromatase inhibitors (AID 743083); note: nearly all actives have a fitted effect of over 55% in size; note: potency is the fitted concentration of half-maximal effect
Aromatase (Homo sapiens), sequence (P11511 whole entry, looked up): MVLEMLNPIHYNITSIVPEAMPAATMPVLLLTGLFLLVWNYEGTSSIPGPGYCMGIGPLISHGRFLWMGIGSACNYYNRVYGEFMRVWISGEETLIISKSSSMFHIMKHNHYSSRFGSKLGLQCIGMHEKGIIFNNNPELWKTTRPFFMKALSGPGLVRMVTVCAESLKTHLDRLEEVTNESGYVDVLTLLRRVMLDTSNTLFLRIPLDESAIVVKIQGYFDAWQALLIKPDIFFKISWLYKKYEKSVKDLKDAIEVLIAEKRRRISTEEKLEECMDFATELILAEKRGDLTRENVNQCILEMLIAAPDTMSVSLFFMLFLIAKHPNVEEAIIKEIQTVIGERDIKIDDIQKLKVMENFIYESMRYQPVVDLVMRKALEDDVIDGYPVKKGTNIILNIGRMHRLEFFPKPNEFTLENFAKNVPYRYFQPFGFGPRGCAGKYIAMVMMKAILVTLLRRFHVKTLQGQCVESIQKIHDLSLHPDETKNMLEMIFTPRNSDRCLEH

[10] = qHTS assay to identify aromatase inhibitors - cell viability counter screen (AID 743084);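 note: cells stimulated with testosterone during compound exposure; nearly all actives have a fitted effect of over 55% in size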; note: potency is the fitted concentration of half-maximal effect
[11] = molecular target: Aryl hydrocarbon receptor (Homo sapiens) (UniProt P35869); assay: qHTS assay to identify small molecule that activate the aryl hydrocarbon receptor (AhR) signaling pathway (AID 743085);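 note: HG2L7.5c1 human HepG2 liver cells with stably integrated DRE-driven firefly reporter; series mostly up to about 70 µM; nearly all actives have a fitted effect of over 15% in size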
Aryl hydrocarbon receptor (Homo sapiens), sequence (P35869 whole entry, looked up): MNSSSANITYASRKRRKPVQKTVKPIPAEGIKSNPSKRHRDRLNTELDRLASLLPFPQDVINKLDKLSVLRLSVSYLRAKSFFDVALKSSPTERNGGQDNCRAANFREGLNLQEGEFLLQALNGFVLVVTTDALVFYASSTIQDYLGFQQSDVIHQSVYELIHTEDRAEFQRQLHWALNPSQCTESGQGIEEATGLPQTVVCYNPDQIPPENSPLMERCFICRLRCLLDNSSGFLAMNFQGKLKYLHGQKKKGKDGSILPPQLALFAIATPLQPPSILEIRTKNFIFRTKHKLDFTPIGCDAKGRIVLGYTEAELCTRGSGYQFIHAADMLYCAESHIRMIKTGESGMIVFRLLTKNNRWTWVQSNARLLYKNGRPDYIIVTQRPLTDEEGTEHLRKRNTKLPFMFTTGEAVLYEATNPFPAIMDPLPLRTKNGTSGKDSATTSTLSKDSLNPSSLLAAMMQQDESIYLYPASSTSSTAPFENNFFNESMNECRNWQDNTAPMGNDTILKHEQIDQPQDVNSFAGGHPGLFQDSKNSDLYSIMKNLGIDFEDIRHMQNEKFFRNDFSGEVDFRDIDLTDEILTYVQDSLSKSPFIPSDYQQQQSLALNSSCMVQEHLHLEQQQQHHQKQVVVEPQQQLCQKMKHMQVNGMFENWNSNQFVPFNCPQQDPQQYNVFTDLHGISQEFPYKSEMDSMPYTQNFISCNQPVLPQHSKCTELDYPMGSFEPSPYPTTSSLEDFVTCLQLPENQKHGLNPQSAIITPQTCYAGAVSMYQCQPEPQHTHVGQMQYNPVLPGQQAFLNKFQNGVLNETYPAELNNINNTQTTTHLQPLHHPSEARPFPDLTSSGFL
In short: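 A multiplexed format paired cell viability (CellTiter-Fluor fluorescence) with AhR-dependent luciferase output (ONE-Glo luminescence) in the same wells of HepG2 DRE-luc cells after 24 h compound exposure at 37C.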

[12] = qHTS assay to identify small molecule that activate the aryl hydrocarbon receptor (AhR) signaling pathway - cell viability counter screen (AID 743086); note: nearly all actives have a fitted effect of over 45% in size; note: potency is the fitted concentration of half-maximal effect
In short: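 HepG2-AhR-luc (HG2L7.5c1) cells, 4000/well, treated 24 h at 37 C with compound; viability measured as CellTiter-Fluor fluorescence after 30 min in the same wells as the luciferase read.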

[13] = molecular target: Peroxisome proliferator-activated receptor gamma (Homo sapiens) (UniProt P37231); assay: qHTS assay to identify small molecule agonists of the peroxisome proliferator-activated receptor gamma (PPARg) signaling pathway (AID 743094; active = well fitted activation curve with a large enough effect in the signal ratio in the repeat runs, not every such curve was filed as active; inconclusive = weak or mixed curves, or effect the other way; inactive = no such curve, though single readings can be large or run the other way; the % refers to the signal ratio)
Peroxisome proliferator-activated receptor gamma (Homo sapiens), sequence (P37231 whole entry, looked up): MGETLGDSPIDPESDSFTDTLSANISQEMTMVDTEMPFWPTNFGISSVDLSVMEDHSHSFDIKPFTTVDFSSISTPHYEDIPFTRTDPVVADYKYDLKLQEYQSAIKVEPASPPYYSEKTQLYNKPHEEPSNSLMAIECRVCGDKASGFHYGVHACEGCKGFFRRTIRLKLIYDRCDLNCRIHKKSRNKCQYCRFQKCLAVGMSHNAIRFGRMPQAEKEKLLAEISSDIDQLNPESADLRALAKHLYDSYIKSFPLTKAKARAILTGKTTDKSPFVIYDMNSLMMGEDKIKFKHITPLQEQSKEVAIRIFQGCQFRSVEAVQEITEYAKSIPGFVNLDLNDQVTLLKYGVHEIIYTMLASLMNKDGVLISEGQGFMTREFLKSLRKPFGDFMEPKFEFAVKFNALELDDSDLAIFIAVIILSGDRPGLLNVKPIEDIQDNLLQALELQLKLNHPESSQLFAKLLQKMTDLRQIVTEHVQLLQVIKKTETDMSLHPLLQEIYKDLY
In short: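 Cell-based bla reporter, HEK293H background, PPARg-driven UAS. Pre-incubation 5 h, 37C, 5% CO2. Compound 17 h, 37C. Substrate 1 h RT; fluorescence.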

[14] = molecular target: Peroxisome proliferator-activated receptor gamma (Homo sapiens) (UniProt P37231); assay: qHTS assay to identify small molecule antagonists of the peroxisome proliferator-activated receptor gamma (PPARg) signaling pathway (AID 743191; calls by dose curve; note: series mostly up to about 63 µM; nearly all actives have a fitted effect of over 30% in size)
In short: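 GeneBLAzer PPARg UAS-bla HEK293H cells, 5 h post-plating, exposed to compounds 17 h at 37C. LiveBLAzer B/G FRET substrate added for 1 h at room temperature; beta-lactamase reporter read by fluorescence intensity.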

[15] = qHTS assay to identify small molecule antagonists of the peroxisome proliferator-activated receptor gamma (PPARg) signaling pathway - cell viability counter screen (AID 743194); note: nearly all actives have a fitted effect of over 55% in size
In short: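 Cytotoxicity counter screen in PPARg-bla HEK293H cells, same wells as reporter assay. Compounds plus 50 nM rosiglitazone (final) for 17 h at 37 C, then viability read by CellTiter-Glo luminescence.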

[16] = qHTS assay for small molecule agonists of the antioxidant response element (ARE) signaling pathway (AID 743202; active = well fitted activation curve with a large enough effect in the signal ratio in the repeat runs, not every such curve was filed as active; inconclusive = weak or mixed curves, or effect the other way; inactive = no such curve, though single readings can be large or run the other way; the % refers to the signal ratio; note: potency is the fitted concentration of half-maximal effect)
In short: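 HepG2 ARE-bla cells; 16 h treatment at 37 C; FRET-based beta-lactamase fluorescence read after 2 h substrate incubation at room temperature.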

[17] = qHTS assay for small molecule activators of the heat shock response signaling pathway - cell viability counter screen (AID 743209); note: nearly all actives have a fitted effect of over 50% in size
In short: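 Same-well multiplex: after 2.5 h room-temperature incubation with LiveBLAzer B/G substrate and fluorescence reading, CellTiter-Glo reagent was added to HSE-bla HeLa cells that had received compound for 5 h at 37 C; luminescence read after 30 min.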

[18] = qHTS assay for small molecule activators of the heat shock response signaling pathway (AID 743210; active = well fitted activation curve with a large enough effect in the signal ratio in the repeat runs, with a control signal flat, not every such curve was filed as active; inconclusive = weak or mixed curves; the % refers to the signal ratio;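 note: HeLa cells with beta-lactamase reporter driven by heat shock elements; series mostly up to about 63 µM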)
In short: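 Following overnight attachment, HSE-bla HeLa cells received test compounds for 5 h at 37 C; beta-lactamase activity was then detected via FRET substrate fluorescence.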

[19] = qHTS assay for small molecule agonists of the antioxidant response element (ARE) signaling pathway - cell viability counter screen (AID 743203; calls by dose curve; note: nearly all actives have a fitted effect of over 55% in size)
In short: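 Measured in the same wells as the beta-lactamase ARE reporter, this read-out is CellTiter-Glo luminescence from HepG2 ARE-bla cells given compounds for 16 hrs.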

Structure (SMILES)	Potency [1]	Potency [2]	Potency [3]	Potency [4]	Potency [5]	Potency [6]	Potency [7]	Potency [8]	Potency [9]	Potency (Aromatase (Homo sapiens))	Potency [10]	Potency [11]	Potency [12]	outcome [13]	outcome [14]	outcome [15]	Potency [16]	outcome [17]	outcome [18]	outcome [19]
COc1ccc2[nH]cc(CCNC(C)=O)c2c1	inactive	inactive	inactive	inactive	inactive	inactive	inactive and 55.3 µM (active)	inactive	inactive	inactive	inactive	inactive	inactive	inactive	inactive	inactive	inactive	inactive	inactive	
CC(=O)NS(=O)(=O)c1ccc(N)cc1	inactive	inactive	inactive	inactive	inactive	inactive	inactive	inactive	inactive	inactive	inactive	inactive	inactive			inactive	inactive	inactive	inactive	
COC(=O)[C@H](Cc1ccccc1)NC(=O)[C@@H](N)CC(=O)O (H-Asp-Phe-OMe)	inactive	inactive	inactive	inactive	inactive	inactive	inactive	inactive	inactive	inactive	inactive	inactive	inactive	inactive	inactive	inactive	inactive	inactive	inactive	
O=C(O)CCCCC(=O)O	inactive	inactive	inactive	inactive	inactive	inactive	inactive	inactive	inactive	inactive	inactive	inactive	inactive	inactive			inactive	inactive		
Cc1cn([C@H]2C[C@H](N=[N+]=[N-])[C@@H](CO)O2)c(=O)[nH]c1=O	inactive	inactive	inactive	inactive	inactive	inactive	inactive and 17.7 µM (active)	inactive	inactive	inactive	inactive	inactive	inactive	inactive	inactive		inactive	inactive	inactive	
Nc1ccn([C@H]2CC[C@@H](CO)O2)c(=O)n1	inactive	inactive	inactive	inactive	inactive	inactive	inactive	inactive	inactive	inactive	inactive		inactive	inactive	inactive	inactive	inactive	inactive	inactive	inactive
CC(O)C(=O)O (stereo not given)	inactive	inactive	inactive	inactive	inactive	inactive	inactive	inactive	inactive	inactive	inactive	inactive	inactive				inactive	inactive	inactive	
O=C(O)c1[nH]n(-c2ccc(S(=O)(=O)O)cc2)c(=O)c1N=Nc1ccc(S(=O)(=O)O)cc1	54.6 µM (active) and 50.9 µM (active)	inactive	inactive	inactive	inactive	inactive	inactive	inactive	inactive and 54.6 µM (active) and 64.1 µM (active)	inactive	30.7 µM (active) and 57.1 µM (active)	inactive	30.7 µM (active) and 22.7 µM (active)	inactive	inactive	inactive	inactive	inactive	inactive	inactive
NC(N)=NC(=O)c1nc(Cl)c(N)nc1N	inactive	21.1 µM (active) and 54.8 µM (active)	inactive	inactive	inactive	inactive	inactive	inactive	inactive	inactive	inactive	inactive	inactive	inactive	inactive		inactive and 25.3 µM (active)	inactive	inactive	
O=c1cc[nH]c(=S)[nH]1	inactive	inactive	inactive	inactive	inactive	inactive	inactive	inactive	inactive	inactive	inactive	inactive	inactive	inactive	inactive	inactive	inactive	inactive	inactive	
Cn1c(=O)c2[nH]cnc2n(C)c1=O	inactive	inactive	inactive and 30.6 µM (active)	inactive	inactive	inactive	inactive	inactive	inactive	inactive	inactive	inactive	inactive	inactive			inactive	inactive	inactive	inactive
O=C(O)CS	inactive and 61.6 µM (active)	inactive	inactive	inactive	inactive	inactive	inactive	inactive	inactive	inactive	inactive	inactive	inactive	inactive	inactive	inactive	inactive	inactive	inactive	
N=C(N)c1ccc(OCCCCCOc2ccc(C(=N)N)cc2)cc1	60.8 µM (active) and 46.4 µM (active)	26.6 µM (active) and 60.8 µM (active) and 58.4 µM (active)	inactive	12 µM [inconclusive] (active) and 15.4 µM [inconclusive] (active) and 46.8 µM [inconclusive] (active)	inactive	inactive		11.9 µM (active) and 46.4 µM (active)	inactive	26.1 µM (active)	inactive		inactive	inactive				inactive	inactive	
CCCC(O)C(CC)CO (stereo not given)	inactive	inactive	inactive	inactive	inactive	inactive	inactive	inactive	inactive	inactive	inactive	inactive	inactive	inactive	inactive		inactive	inactive	inactive	
